# Results: paper PMC5540273 (PLoS ONE, 2017)
# System: T1, HASPIN
# T1 construct: gene GSG2
# Conditions: concentration: 1 μM, replicates: in singlicate; n = 1
# 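Note: KINOMEscan kinase panel screen.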
row,SMILES,%Inh
1,Cn1cncc1-c1ccc2ncnc(Nc3ccc(OCc4ccccc4)cc3)c2c1 [GW320571],10%
2,Cc1cc(-c2ccc3c(c2)CC[C@@H](N[C@@H](C)c2ccccc2)C3)cnc1N.Cl [GW412617],0%
3,Fc1cccc(COc2nnc(-c3ccc4c(c3)CCO4)o2)c1,44%
4,O=C(Nc1n[nH]c2cc(-c3cccc(F)c3F)ccc12)C1CC1 [SB-733894],9%
5,COc1cc(Nc2nccc(N3CCC(NC(=O)Nc4cc(C)ccc4C)C3)n2)cc(OC)c1OC (centres unmarked) [GSK1379762],0%
6,CC(C)(C)c1ccc(C(=O)Nc2cn3cc(Cl)ccc3n2)cc1,0%
7,COc1ccc2nc(-c3cccc(C)n3)nc(Nc3ccncc3)c2c1 [GSK204919],15%
8,Cc1c(O)cccc1Nc1ccnc2ccc(C(F)(F)F)cc12.Cl [GW466413],34%
9,Cc1ccc(-c2cc(-c3c[nH]nc3-c3ccccn3)ccn2)cc1 [GW684088],35%
10,O=S(=O)(c1ccc(-c2ccnc3[nH]ccc23)cc1)N1CCCC1 [GSK846226],12%
11,Cn1ccc2ncnc(Oc3cccc(C(=O)Nc4ccccc4)c3)c21,37%
12,CCCc1ccc(S(=O)(=O)NC2CCN(c3ccnc(Nc4ccc(F)cc4)n3)C2)cc1 (centres unmarked) [GSK1379715],0%
13,O=C1NC(=O)C(N2CCc3ccccc32)=C1c1ccccc1Cl [SB-373598],100%
14,COC(=O)c1c(-c2ccccc2)c2cc(OC)ccc2c(=O)n1Cc1ccccc1,3%
